Common to all, as to assay: NCI-60 one-dose screen, 48 h (100 = growth as untreated, 0 = no growth, -100 = all killed)
For one assay, the system named is K-562 leukemia. The settings on record: 10 µM unless noted.
A further assay deals with MALME-3M melanoma. The settings on record: 10 µM unless noted.
Another assay has as its system MDA-MB-231 breast. The note with it: 10 µM unless noted.
For a further assay, the system named is RXF 393 renal. The settings on record: 10 µM unless noted.
The next assay has as its system SF-268 CNS. The note with it: 10 µM unless noted.
The test system of the next assay is SF-295 CNS. The settings on record: 10 µM unless noted.
For another assay, the system named is SF-539 CNS. The note with it: 10 µM unless noted.
Another assay deals with UACC-257 melanoma. The settings on record: 10 µM unless noted.
A further assay has as its system M14 melanoma. The settings on record: 10 µM unless noted.
For a further assay, the system named is HCT-15 colon. The note with it: 10 µM unless noted.
For a further assay, the system named is HT29 colon. The note with it: 10 µM unless noted.
The subject of another assay is SNB-75 CNS. The note with it: 10 µM unless noted.
The next assay concerns SNB-19 CNS. The settings on record: 10 µM unless noted.
The subject of another assay is U251 CNS. The settings on record: 10 µM unless noted.
The next assay relates to PC-3 prostate. The note with it: 10 µM unless noted.
The subject of another assay is SK-MEL-5 melanoma. The note with it: 10 µM unless noted.
The test system of another assay is UACC-62 melanoma. The settings on record: 10 µM unless noted.
The test system of the next assay is LOX IMVI melanoma. The settings on record: 10 µM unless noted.
The next assay concerns SK-MEL-28 melanoma. The note with it: 10 µM.
In another assay the test system is SK-MEL-2 melanoma. The settings on record: 10 µM unless noted.

Compounds without any hit were thinned out: in the full panel of roughly 83,000, 20% have a hit.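 Step 1: grow cells in 96-well plates. Step 2: add test compound at a single concentration. Step 3: incubate 48 h. Step 4: record percent growth.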 A number with no mark means an inactive call. Active and inactive are the calls of the source. The calls were made as follows: active = growth percent below 10; inactive = the rest.

The record followed here is PubChem BioAssay (NCI).

Turning to `CCOc1cccc(/C=N\Nc2nc(=O)cc(C(=O)OC)s2)c1O`, the growth was 50.8% with K-562 leukemia; 66.8% in the assay with MALME-3M melanoma; 78.7% in the assay on MDA-MB-231 breast; 97% in the assay on RXF 393 renal; 76% in the assay on SF-268 CNS; 57.5% in the assay with SF-295 CNS. Further, the growth in the assay with SF-539 CNS is 82.6%; in the assay on UACC-257 melanoma it was 78.2%; in the assay with M14 melanoma, 63.7%; with HCT-15 colon it was 45.6%; in the assay with HT29 colon, 76.1%; in the assay on SNB-75 CNS, 77.8%. The growth is 75.9% in the assay on SNB-19 CNS; 57.6% with U251 CNS; 72.8% with PC-3 prostate; 79.8% in the assay with SK-MEL-5 melanoma; 63% in the assay on UACC-62 melanoma; 61.7% with LOX IMVI melanoma. The growth in the assay on SK-MEL-28 melanoma is 87.2%; in the assay with SK-MEL-2 melanoma it was 99.6%.

Consider `C=C1C(=O)O[C@H]2[C@H]1CC/C(COC(=O)/C=C\C(=O)O)=C\CC[C@@]1(C)O[C@@H]21`, for which the growth in the assay with K-562 leukemia was 109%; in the assay with MALME-3M melanoma it was 99.8%; with MDA-MB-231 breast, 103%; with RXF 393 renal, 111%; with SF-268 CNS, 100%; in the assay on SF-295 CNS, 96.7%. Also, the growth in the assay with SF-539 CNS is 93.2%; with UACC-257 melanoma, 99.8%; in the assay on M14 melanoma it was 110%; in the assay on HCT-15 colon, 105%; in the assay on HT29 colon, 108%; with SNB-75 CNS, 79.4%. Moreover, the growth in the assay with SNB-19 CNS was 98.8%; in the assay on U251 CNS it was 108%; in the assay on PC-3 prostate, 102%; with SK-MEL-5 melanoma, 102%; in the assay on UACC-62 melanoma, 98%; in the assay on LOX IMVI melanoma, 99.4%. In addition, the growth in the assay with SK-MEL-28 melanoma is 98.8%; in the assay with SK-MEL-2 melanoma, 112%.

As to `CC[C@]1(O)C[C@@H]2CN(CCc3c([nH]c4ccccc34)[C@@](C(=O)OC)(c3cc4c(cc3OC)N(C)[C@H]3[C@@](O)(C(=O)OC)[C@H](OC(=O)CCCBr)[C@]5(CC)C=CCN6CC[C@]43[C@@H]65)C2)C1`, the growth with K-562 leukemia is 8.93% (active); in the assay with MALME-3M melanoma it was 39.4%; with MDA-MB-231 breast it was -16.5% (active); in the assay on RXF 393 renal, 34.2%; in the assay on SF-268 CNS it was 21.2%; in the assay on SF-295 CNS, 8.8% (active). Further, the growth with SF-539 CNS is -10.4% (active); with UACC-257 melanoma it was 62%; in the assay on M14 melanoma it was -11% (active); in the assay on HCT-15 colon, 10.5%; in the assay on HT29 colon, 4.86% (active); in the assay with SNB-75 CNS, 13.2%. For the same compound, the growth in the assay on SNB-19 CNS is 28.8%; in the assay on U251 CNS, 13.5%; with PC-3 prostate, 20.1%; with SK-MEL-5 melanoma, -42.8% (active); with UACC-62 melanoma it was 34.8%; in the assay with LOX IMVI melanoma, 8.02% (active). Also, the growth in the assay on SK-MEL-28 melanoma was 67.3%; in the assay with SK-MEL-2 melanoma it was 13.6%.

On to `c1ccc(-c2ccc(-c3nc4ccccc4[nH]3)cc2)cc1`, for which the growth in the assay on K-562 leukemia is 7.32% (active); in the assay with MALME-3M melanoma it was 92.4%; in the assay with MDA-MB-231 breast, 64.3%; in the assay on RXF 393 renal, 92.1%; in the assay on SF-268 CNS, 77.8%; in the assay with SF-295 CNS, 101%. The growth is 99% in the assay on SF-539 CNS; 98% with UACC-257 melanoma; 93.8% with M14 melanoma; 78.5% in the assay on HCT-15 colon; 52.9% with HT29 colon; 55.4% with SNB-75 CNS. Further, the growth is 106% in the assay on SNB-19 CNS; 90.6% in the assay on U251 CNS; 76.8% in the assay with PC-3 prostate; 100% in the assay on SK-MEL-5 melanoma; 103% in the assay with UACC-62 melanoma; 84.1% in the assay with LOX IMVI melanoma. In addition, the growth with SK-MEL-28 melanoma is 93.2%; in the assay on SK-MEL-2 melanoma, 101%.

On to `COc1ccc(OC)c(NC(=O)/C(C#N)=C/c2ccco2)c1`, for which the growth is 88.5% in the assay on K-562 leukemia; 80.3% in the assay on MALME-3M melanoma; 85.1% with MDA-MB-231 breast; 113% in the assay on RXF 393 renal; 105% in the assay on SF-268 CNS; 98% in the assay on SF-295 CNS. The growth in the assay with SF-539 CNS was 94.7%; in the assay on UACC-257 melanoma, 90.7%; in the assay with M14 melanoma, 99.2%; in the assay on HCT-15 colon, 91.2%; with HT29 colon it was 91.8%; with SNB-75 CNS, 82.2%. Moreover, the growth in the assay on SNB-19 CNS was 93.8%; in the assay on U251 CNS it was 94.2%; in the assay on PC-3 prostate it was 89.7%; with SK-MEL-5 melanoma, 102%; with UACC-62 melanoma, 86.5%; in the assay with LOX IMVI melanoma it was 98.2%. Also, the growth in the assay on SK-MEL-28 melanoma is 104%; in the assay on SK-MEL-2 melanoma, 87.1%.

For the compound `Cc1cc2c(c(C)c1Cl)C(=O)/C(=C/c1cccc([N+](=O)[O-])c1)O2`, the growth was 99.9% in the assay with K-562 leukemia; 97.1% with MALME-3M melanoma; 92.7% in the assay with MDA-MB-231 breast; 107% in the assay with RXF 393 renal; 100% in the assay with SF-268 CNS; 95.1% in the assay with SF-295 CNS. The growth with SF-539 CNS is 95%; in the assay on UACC-257 melanoma, 88.2%; in the assay on M14 melanoma it was 98.9%; in the assay on HCT-15 colon, 99.7%; in the assay on HT29 colon, 95.4%; in the assay with SNB-75 CNS, 102%. For the same compound, the growth with SNB-19 CNS was 96.8%; in the assay with U251 CNS, 93%; in the assay with PC-3 prostate, 100%; in the assay on SK-MEL-5 melanoma, 96.6%; with UACC-62 melanoma, 82%; in the assay on LOX IMVI melanoma, 102%. The results for the growth in the assay with SK-MEL-28 melanoma and with SK-MEL-2 melanoma were 102% and 97.7%, respectively.
